Assay results from PubChem BioAssay (NCI).
Compounds without any hit were thinned out: in the full panel of roughly 83,000, 20% have a hit.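 Growth was measured after 48 h exposure to one concentration of compound in 96-well plates. Values under 10 count as active.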 Active and inactive are the calls of the source.

How the values were obtained:
Assay in all cases: NCI-60 one-dose screen, 48 h (100 = growth as untreated, 0 = no growth, -100 = all killed)
Details in all cases: 10 µM unless noted
DU-145 prostate = system: DU-145 prostate
K-562 leukemia = system: K-562 leukemia
MALME-3M melanoma = system: MALME-3M melanoma
MDA-MB-231 breast = system: MDA-MB-231 breast
RXF 393 renal = system: RXF 393 renal
SF-268 CNS = system: SF-268 CNS
SF-295 CNS = system: SF-295 CNS
SF-539 CNS = system: SF-539 CNS
UACC-257 melanoma = system: UACC-257 melanoma
M14 melanoma = system: M14 melanoma
HCT-15 colon = system: HCT-15 colon
HT29 colon = system: HT29 colon
SNB-75 CNS = system: SNB-75 CNS
SNB-19 CNS = system: SNB-19 CNS
U251 CNS = system: U251 CNS
PC-3 prostate = system: PC-3 prostate
SK-MEL-5 melanoma = system: SK-MEL-5 melanoma
UACC-62 melanoma = system: UACC-62 melanoma
LOX IMVI melanoma = system: LOX IMVI melanoma
SK-MEL-28 melanoma = system: SK-MEL-28 melanoma

Measured: growth

Cc1ccc(C(=O)COc2cccc(/C=C3\Oc4ccccc4C3=O)c2)cc1
inactive: DU-145 prostate 123% | K-562 leukemia 75.8% | MALME-3M melanoma 106% | MDA-MB-231 breast 83.1% | RXF 393 renal 94.5% | SF-268 CNS 120% | SF-295 CNS 120% | SF-539 CNS 103% | UACC-257 melanoma 129% | M14 melanoma 101% | HCT-15 colon 105% | HT29 colon 114% | SNB-75 CNS 104% | SNB-19 CNS 99.4% | U251 CNS 99.7% | PC-3 prostate 101% | SK-MEL-5 melanoma 123% | UACC-62 melanoma 73.2% | LOX IMVI melanoma 104% | SK-MEL-28 melanoma 135%

COc1cccc(-c2nn(-c3ccccc3)cc2-c2ccnc(NCCCNC(=O)c3cccc(C(F)(F)F)c3)c2)c1
active: MALME-3M melanoma 9.81% | HT29 colon 8.77% | SK-MEL-5 melanoma -64.4%
inactive: DU-145 prostate 52.3% | K-562 leukemia 18% | MDA-MB-231 breast 23.6% | RXF 393 renal 36% | SF-268 CNS 57.4% | SF-295 CNS 27.3% | SF-539 CNS 30.6% | UACC-257 melanoma 12.1% | M14 melanoma 28.2% | HCT-15 colon 21% | SNB-75 CNS 58.6% | SNB-19 CNS 45.3% | U251 CNS 24.7% | PC-3 prostate 13.3% | UACC-62 melanoma 23.9% | LOX IMVI melanoma 28% | SK-MEL-28 melanoma 50.3%

O=C(c1ccccc1)c1c(/C=C/c2ccc(Cl)cc2)nc2ccccc2c1/C=C/c1cccs1
inactive: DU-145 prostate 107% | K-562 leukemia 83.6% | MALME-3M melanoma 99.3% | MDA-MB-231 breast 94.4% | RXF 393 renal 104% | SF-268 CNS 93.5% | SF-295 CNS 102% | SF-539 CNS 97.3% | UACC-257 melanoma 87.7% | M14 melanoma 96.8% | HCT-15 colon 96.6% | HT29 colon 100% | SNB-75 CNS 84.1% | SNB-19 CNS 89.7% | U251 CNS 93.5% | PC-3 prostate 91.8% | SK-MEL-5 melanoma 100% | UACC-62 melanoma 87.4% | LOX IMVI melanoma 94.2% | SK-MEL-28 melanoma 102%

O=C1/C(=C/c2ccccc2)CCc2nc3ccccc3c(/C=C/c3ccc(Cl)cc3)c21
inactive: DU-145 prostate 98.1% | K-562 leukemia 82% | MALME-3M melanoma 105% | MDA-MB-231 breast 86.6% | RXF 393 renal 96.3% | SF-268 CNS 87.5% | SF-295 CNS 96.3% | SF-539 CNS 99.3% | UACC-257 melanoma 82.8% | M14 melanoma 86.6% | HCT-15 colon 69.4% | HT29 colon 81.3% | SNB-75 CNS 76.5% | SNB-19 CNS 96.3% | U251 CNS 93.2% | PC-3 prostate 79.6% | SK-MEL-5 melanoma 89.8% | UACC-62 melanoma 73% | LOX IMVI melanoma 84.7% | SK-MEL-28 melanoma 91.8%

COc1cccc(-c2nn(-c3ccccc3)cc2-c2ccnc(NCCNC(=O)Nc3cccc(C(F)(F)F)c3)c2)c1
inactive: DU-145 prostate 26.2% | MALME-3M melanoma 51.2% | RXF 393 renal 21.6% | SF-268 CNS 35.2% | SF-295 CNS 27.6% | SF-539 CNS 57.7% | UACC-257 melanoma 27.6% | SNB-75 CNS 46.3% | SNB-19 CNS 36% | U251 CNS 19.9% | PC-3 prostate 17.1% | SK-MEL-5 melanoma 39.2% | SK-MEL-28 melanoma 32.5%
active: K-562 leukemia 2.52% | MDA-MB-231 breast -10% | M14 melanoma 7.52% | HCT-15 colon 6.17% | HT29 colon -43.6% | UACC-62 melanoma -7.83% | LOX IMVI melanoma -77.3%

COc1cc(N2C(=O)c3nccnc3C2=O)cc(OC)c1OC
inactive: DU-145 prostate 115% | K-562 leukemia 98.1% | MALME-3M melanoma 96% | MDA-MB-231 breast 93.1% | RXF 393 renal 126% | SF-268 CNS 111% | SF-295 CNS 110% | SF-539 CNS 119% | UACC-257 melanoma 105% | M14 melanoma 91.8% | HCT-15 colon 104% | HT29 colon 99.8% | SNB-75 CNS 103% | SNB-19 CNS 106% | U251 CNS 97.5% | PC-3 prostate 98.7% | SK-MEL-5 melanoma 111% | UACC-62 melanoma 114% | LOX IMVI melanoma 106% | SK-MEL-28 melanoma 108%

O=C1/C(=C2/C=Nc3ccccc32)N(O)c2ccccc21
inactive: DU-145 prostate 73.7% | K-562 leukemia 19.6% | MALME-3M melanoma 56.3% | MDA-MB-231 breast 64.9% | RXF 393 renal 92.2% | SF-268 CNS 76% | SF-295 CNS 71% | SF-539 CNS 104% | UACC-257 melanoma 45% | M14 melanoma 87.4% | HCT-15 colon 49.5% | HT29 colon 100% | SNB-75 CNS 102% | SNB-19 CNS 93% | U251 CNS 84.9% | PC-3 prostate 51% | SK-MEL-5 melanoma 68% | UACC-62 melanoma 33.6% | LOX IMVI melanoma 33.5% | SK-MEL-28 melanoma 92.8%

NC[C@H](O)c1ccc(O)c(O)c1
inactive: DU-145 prostate 106% | K-562 leukemia 106% | MALME-3M melanoma 111% | MDA-MB-231 breast 78.8% | RXF 393 renal 117% | SF-268 CNS 112% | SF-295 CNS 123% | SF-539 CNS 92% | UACC-257 melanoma 109% | M14 melanoma 95.9% | HCT-15 colon 104% | HT29 colon 102% | SNB-75 CNS 120% | SNB-19 CNS 112% | U251 CNS 106% | PC-3 prostate 99.7% | SK-MEL-5 melanoma 104% | UACC-62 melanoma 102% | LOX IMVI melanoma 94.2% | SK-MEL-28 melanoma 116%
